# IL-1B inflam inh – qHTS for Inhibitors of Inflammasome Signaling: IL-1-beta AlphaLISA Primary Screen. THP-1 LPS/ATP IL-1B secretion, AlphaLISA, 16 h; active compounds read low. activity change, % at 57.5 µM. 360,000 compounds, 4.7% hits; in the data active = activity change below about -50%; inconclusive = mostly about -30% to -49%
#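 Secreted IL-1B measured by AlphaLISA bead assay after 16 h compound exposure of THP-1 cells; compounds (final up to 57.5 uM) added 1 h before LPS (250 ng/mL) and ATP (1.25 mM) stimulation; lower signal means less secretion.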
# TDP1 cell CPT – qHTS for Inhibitors of human tyrosyl-DNA phosphodiesterase 1 (TDP1): qHTS in cells in presence of CPT. chicken DT40 Tdp1-/-;hTDP1 cells + 20 nM CPT, ATP luminescence, 48 h. 420,000 compounds, 12% hits. AID 686979, 2013. Potency, µM (doses to about 46.2 µM), usual class: inhibitors; note: nearly all actives have a fitted effect of over 55% in size
#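 Chicken DT40 Tdp1-/- cells stably complemented with human TDP1 were seeded at 400 cells/well in medium containing 20 nM camptothecin, exposed to pin-transferred compounds, and grown at 37 °C for at least 48 hr. Viability was read as ATP luminescence.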
# HT1080 IDH1KD tx – qHTS for induction of synthetic lethality in tumor cells producing 2HG: qHTS for the HT-1080-IDH1KD cell line; HT-1080 IDH1 knockdown viability, ATP luminescence, 48 h; Potency, µM (titrated, usually from 46.1 µM), usual class: cytotoxic; 360,000 compounds, 2% hits; AID 686971, 2013
#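 HT-1080-IDH1KD cells (IDH1 knocked down), 750/well in RPMI with 5% FBS, treated with compound 48 h at 37 degrees C. Viability by CellTiter-Glo luminescence, normalised to DMSO and no-cell wells; concentration-response curves classed.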
# HT1080NT lethal – qHTS for induction of synthetic lethality in tumor cells producing 2HG: qHTS for the HT-1080-NT fibrosarcoma cell line. HT-1080-NT fibrosarcoma viability, CellTiter-Glo ATP luminescence, 48 h. Potency, µM (titrated, usually from 46.1 µM), hits mostly cytotoxic. 360,000 compounds, 1.6% hits;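 note: NT is the 2HG producing partner of a matched IDH1 knockdown line; nearly all actives have a fitted effect of over 55% in size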
#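 HT-1080-NT fibrosarcoma cells (2HG-overproducing), 750 cells/well in RPMI with 5% FBS, dosed after 2 h and incubated 48 h at 37C. CellTiter-Glo luminescence normalized to DMSO and no-cell wells; concentration-response curves fitted and classed.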
# TDP1 cell noCPT – qHTS for Inhibitors of human tyrosyl-DNA phosphodiesterase 1 (TDP1): qHTS in cells in absence of CPT | DT40 Tdp1-/- hTDP1 cells, no CPT, ATP luminescence, 48 h | Potency, µM (top dose mostly 46.2 µM), most hits filed as inhibitors | 420,000 compounds, 15% hits | AID 686978, 2013; note: nearly all actives have a fitted effect of over 55% in size
#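 Compound effects on proliferation are scored in DT40 Tdp1-/-;hTDP1 cells in the absence of CPT. ATP levels (CellTiter-Glo luminescence) are recorded after a ≥48 hr, 37 °C incubation.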
# Numbers stand for hits; - = inactive; ? = inconclusive; . = no result shown; [ ] = another dose, or the depositor's remark. This is a sample that favours compounds with a hit; in the whole collection about 19% have one here. Unless noted, calls come from the whole dose curve; as a rule, active = well fitted curve in the direction sought with a large enough effect; inconclusive = small, poorly fitted or top-dose-only effect, or another doubt; inactive = no such curve, though single readings can be large; an effect the other way counts as inactive or inconclusive.
SMILES,IL-1B inflam inh,TDP1 cell CPT,HT1080 IDH1KD tx,HT1080NT lethal,TDP1 cell noCPT
CCc1nc2ccc(C(=O)Nc3cc(-c4ccccc4)ccc3OC)cn2c1N(CC)CCN(C)C,-,16µM,13µM,18µM,18µM
C=CCn1c(=NC(=O)c2sc3ccccc3c2Cl)sc2cc(S(N)(=O)=O)ccc21,-,?,?,?,?
CCOC(=O)C1CCN(Cc2cc(Cl)c3ccccc3c2O)CC1,-,18µM,26µM,?,?
COc1ccccc1N1CCN(C(=O)c2ccco2)CC1,-,-,-,-,-
COCCn1c(COc2ccc(OC)cc2)nc2ccccc21,-,?,-,-,?
CN(C(=O)c1cccc(NC(=O)Cc2cccc(NC(=O)C3CCN(C(=O)c4ccccc4)CC3)c2)c1)C1CCCC1,-,?,-,-,?
O=[N+]([O-])c1cc(Cl)c2cccnc2c1O,-,?,?,?,18.4µM
COc1ccc(C(=O)Nc2ccc(OCC(F)(F)C(F)F)c(C(F)(F)F)c2)cc1OC,-,11.2µM,?,?,11.2µM
CCN(CC)CCNC(=O)c1ccc(-n2c(C)cc3c2CCCC3=O)cc1,-,-,-,-,-
O=C(O)c1cccc(NC(CNS(=O)(=O)c2ccc(Cl)cc2)c2ccccc2)c1 (configuration not stated),-,-,-,-,-
O=S(=O)(/C(=C/c1ccc(C(F)(F)F)cc1)c1nc2ccccc2[nH]1)c1ccccc1,-103.6,2.59µM,4.61µM,2.59µM,2.91µM
CC(=O)c1c(C)[nH]c(C(=O)N2CCN(c3ccc(F)cc3)CC2)c1C,-,14.1µM,10µM,?,?
CCC(C)NC(=O)c1cc(-c2cccc(OC)c2)on1 (configuration not stated),.,-,.,.,-
Cc1c(C(=O)N2CCOCC2)c(S(=O)(=O)Nc2ccc(OC(F)(F)F)cc2)c(C)n1C,-,?,-,?,-
COc1cc(NC(=O)C/C(C)=N/NC(=O)C(=O)NCCO)c(OC)cc1Cl,-,?,-,-,-
CCc1nnc(NC(=O)CCC(=O)N2CCN(Cc3ccccc3)CC2)s1,-,-,-,-,-
COC(=O)c1c(NC(=O)CS(=O)(=O)c2ccccc2)sc(C)c1C,-,?,-,-,21µM
Cc1ccc(S(=O)(=O)N2CCOC2CNC(=O)C(=O)NCCN(C)C)cc1 (configuration not stated),-,-,-,-,-
CCOC(=O)c1cnc2ccc(C)cc2c1N(C)Cc1ccccc1,-68.1,?,-,-,?
Cc1c(C)n(Cc2ccc(F)cc2)c2ccc(C(=O)N3CCN(c4ccc(Cl)cc4)CC3)cc12,.,18µM,.,.,?
COc1cc(OC)c(OC)cc1CN1CCCC(C(=O)c2ccccc2SC)C1 (configuration not stated),-,?,-,-,21µM
CCc1ccc(-n2cc(-c3ccc(F)cc3)[n+]3c2SCCC3)cc1,-91,4.6µM,?,?,1.8µM
Cc1ccc(C(C)CCN2CCOc3ccc(CN4CCOCC4)cc3C2)o1 (configuration not stated),.,-,.,.,-
CCN(CC(=O)N1CCOCC1)S(=O)(=O)c1ccc(Cl)cc1,-,-,-,-,-
CC1=C(C)CC(C(=O)Nc2ccc(C(=O)N3CCOCC3)cc2)C(C(=O)O)C1 (configuration not stated),-,-,-,-,-
SMILES,IL-1B inflam inh,TDP1 cell CPT,HT1080 IDH1KD tx,HT1080NT lethal,TDP1 cell noCPT
COc1cccc(-c2nc(CSCC(=O)N3CCc4ccccc43)c(C)o2)c1,-,-,-,-,-
Cc1cc(NC(=O)CCNS(=O)(=O)c2cccc3nsnc23)ccc1Br,.,-,.,.,-
CC(C)(C)C(=O)/C=C1\SCC(=O)N1CC(=O)N1CCN(c2ccccc2)CC1,-,-,-,-,?
COc1ccc2[nH]c(C(=O)NCCCn3ccnc3)cc2c1,-,-,-,-,-
COc1cc(C#N)ccc1OCC(=O)NCCC1=CCCCC1,-,-,-,-,-
CN(C)c1ccnc2sc(C(N)=O)c(N)c12,-66,1.6µM,-,-,?
CCOC(=O)C1CCN(Cc2cn(C)nc2-c2ccc(Oc3ccccc3)cc2)CC1,-,-,-,-,?
CCCC1=[N+](CC(C)=O)CCn2c(C)ccc21,-,3.26µM,-,-,2.31µM
COc1ccc(-n2c(/C=C3\C(=O)N(C)c4ccccc43)nc3ccccc3c2=O)cc1,.,-,-,-,?
Cc1ccc(S(=O)(=O)N/N=C/c2cccc3c2OCCO3)cc1,-,?,-,-,-
COc1ccc(C(=O)NNC(=S)NC(=O)c2ccco2)cc1,-,5.2µM,?,?,8.2µM
Cc1ccc(S(=O)(=O)CCc2nnc(NC(=O)c3cnccn3)s2)cc1,-,-,-,-,-
CC(=O)N1CCC(O)(c2ccc3c(c2)OCO3)CC1,-,-,-,-,-
CCC(C)NCCCOc1ccc(Cl)cc1C(C)(C)C (configuration not stated),-,?,-,-,?
COC(=O)C1=CN(c2ccc(Oc3ccccc3)cc2)C(N)=C(C#N)C1c1cccc(OC)c1OC (configuration not stated),-,15µM,-,-,13µM
COc1ccc(-n2cc(-c3ccc(OC)c(OC)c3)[nH]c2=S)cc1,-,-,-,-,?
Cc1cc(N2CCOCC2)nc2ccc(NC(=O)C3CCCCC3)cc12,.,13µM,.,.,10µM
Cc1ccc2nc(N3CCN(C(=O)c4ccccc4F)CC3)c(C#N)cc2c1,-,?,-,-,?
S=C(NCc1ccccc1)Nc1nccs1,-,5.2µM,-,-,4.6µM
N#Cc1c(-c2ccc(Cl)cc2)c(-c2ccc(Cl)cc2)nn(CCOC(=O)CCC(=O)O)c1=O,-,10.3µM,7.31µM,5.17µM,?
CC1(C(=O)NS(=O)(=O)c2ccccc2Cl)CCN1C(=O)C1CCCCC1 (configuration not stated),-,-,-,-,-
CC(C)(C)c1ccc(C(O)CCCN2CCC(C(O)(c3ccccc3)c3ccccc3)CC2)cc1 (configuration not stated),-,5.8µM,-,-,4.6µM
Cn1cccc1C(=O)OCC(=O)NC(=O)c1ccc(Cl)cc1,-,-,-,-,-
CCOc1ncccc1C(=O)N1CCN(S(=O)(=O)c2ccc3ccccc3c2)CC1,-,23.1µM,-,-,?
CC(C)N(c1ccccc1)c1ccc(NC(=O)CCl)cc1,-100,16µM,?,?,2.6µM
CC(=O)N1CCc2cc(S(=O)(=O)NCc3ccc(C)cc3)ccc21,-,?,-,-,7.3µM
